CHT allo act: allosterically activates the human high affinity choline transporter; Q9GZV3; CHT-expressing cells, membrane potential dye, choline EC20; hits give high values; LV-AA mutant CHT in HEK293 cells; B-score at 10 µM; 310,000 tested, 0.49% active; AID 488977;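 active = initial fluorescence not abnormally high and integrated response B-score, plate-corrected, over 3 SD above library mean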
ANO1 activ: activates or potentiates the mouse TMEM16A chloride channel. HEK293 TMEM16A/YFP-H148Q/I152L, iodide quench fluorescence; hits give low values. AID 623877. B-score at 10 µM. Q8BHY3. 340,000 tested, 0.3% active;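 active = fluorescence-ratio B-score plate-corrected deviation score at least 3 library SD below zero, with starting fluorescence score within 5 deviations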;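 note: channel opened by trigger with iodide after compound preincubation; score built on the fluorescence ratio of max minus min over baseline; more negative score means more quench and so TMEM16A activation or potentiation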
Target sequence (Q8BHY3 whole entry, looked up): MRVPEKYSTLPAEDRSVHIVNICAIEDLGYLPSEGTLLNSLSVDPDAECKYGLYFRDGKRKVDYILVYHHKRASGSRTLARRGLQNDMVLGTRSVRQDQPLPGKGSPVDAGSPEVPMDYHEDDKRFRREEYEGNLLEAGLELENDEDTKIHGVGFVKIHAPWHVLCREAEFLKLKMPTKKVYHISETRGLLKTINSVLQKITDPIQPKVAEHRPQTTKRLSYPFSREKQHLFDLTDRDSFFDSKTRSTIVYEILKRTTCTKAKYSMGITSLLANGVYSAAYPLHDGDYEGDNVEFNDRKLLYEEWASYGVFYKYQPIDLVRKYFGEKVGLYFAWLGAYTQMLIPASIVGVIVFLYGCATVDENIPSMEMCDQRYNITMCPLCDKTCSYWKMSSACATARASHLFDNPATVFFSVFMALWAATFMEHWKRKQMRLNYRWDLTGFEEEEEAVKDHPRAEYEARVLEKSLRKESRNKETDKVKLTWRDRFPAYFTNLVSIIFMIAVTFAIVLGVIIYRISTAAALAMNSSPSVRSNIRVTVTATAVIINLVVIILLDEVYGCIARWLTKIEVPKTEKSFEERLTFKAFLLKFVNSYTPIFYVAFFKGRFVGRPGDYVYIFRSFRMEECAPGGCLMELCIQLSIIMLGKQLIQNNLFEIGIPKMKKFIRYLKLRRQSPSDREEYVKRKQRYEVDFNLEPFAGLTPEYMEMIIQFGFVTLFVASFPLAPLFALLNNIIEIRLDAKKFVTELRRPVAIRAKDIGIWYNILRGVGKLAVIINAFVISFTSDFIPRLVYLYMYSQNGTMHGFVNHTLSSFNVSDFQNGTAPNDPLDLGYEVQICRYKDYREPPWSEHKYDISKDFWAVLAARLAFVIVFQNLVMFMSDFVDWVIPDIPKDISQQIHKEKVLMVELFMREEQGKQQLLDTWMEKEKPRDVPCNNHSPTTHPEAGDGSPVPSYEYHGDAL
CHT inh: inhibits the human high affinity choline transporter; B-score at 10 µM; CHT-expressing cells, membrane potential dye, choline response; hits give low values; 310,000 tested, 0.86% active; Q9GZV3; AID 488975;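 active = B-score over 3 SD under the library average, and starting fluorescence ratio not unusually high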;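 note: choline stimulus applied at its EC90 after an EC20 pre-addition; B-score computed on integrated fluorescence ratio after choline addition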
ANO1 block: mouse TMEM16A channel inhibition, primary screen. normalized B-score (activity score, 25-100; higher = stronger inhibition) at 10 µM. AID 588511. HEK293 TMEM16A/YFP iodide influx fluorescence, ionomycin. 310,000 tested, 1.2% active;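 active = ratio plate-corrected score three or more library SD toward inhibition, starting fluorescence score within five deviations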;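 note: score derived from kinetic fluorescence span divided by baseline fluorescence per well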
IDE act: activators of human insulin-degrading enzyme in cells; HEK cells, FAbeta-B cleavage, fluorescence polarization; 0% vehicle, 100% cell-free pure enzyme wells; 340,000 tested, 0.073% active; P14735; activation, % at 5.96 µM;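 active = activation above the mean of all tested compounds plus 3 SD, set per screening campaign, cut at about 17% in these data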
IDE cell inh: cellular human IDE inhibition | 320,000 tested, 0.41% active | P14735 | HEK cells, FAbetaB cleavage, fluorescence polarization | inhibition, % at 5.59 µM;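 active = percent inhibition above the average of all tested compounds plus 3 SD, set per screening campaign, cut at about 16% in these data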;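 note: IDE supplied by intact live HEK cells; FP after avidin binding of uncleaved biotin substrate so inhibition keeps polarization high; 0% = DMSO wells and 100% = 60 µM reference IDE inhibitor Ii1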
IDE cell inh cf: cellular human IDE inhibition, confirmation; inhibition, % at 5.59 µM; 1,200 tested, 51% active; shares compounds with IDE cell inh; HEK cells, FAbetaB cleavage, fluorescence polarization;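 active = mean inhibition across triplicate wells above the cutoff set by the earlier primary insulin-degrading enzyme screen, cut at about 16% in these data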;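 note: 0% = DMSO wells and 100% = 60 µM reference IDE inhibitor Ii1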
HEK293 tox: counter-screen for IDE inhibitors: cytotoxicity in HEK cells; AID 449730; inhibition, % at 5.59 µM; shares compounds with IDE cell inh; 1,200 tested, 28% active; HEK293 cytotoxicity, ATP luminescence; in the data active = inhibition above about 22%;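 note: 0% = vehicle wells and 100% = reference cytotoxic drug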
An asterisk follows results filed as active; i = inactive; . = no result given. Most compounds without a hit are left out; they make up all but 2.7% or so of the library.

SMILES | CHT allo act | ANO1 activ | CHT inh | ANO1 block | IDE act | IDE cell inh | IDE cell inh cf | HEK293 tox
Cc1ccc(-c2c(C(=O)N/N=C/c3cccc(Cl)c3)nnn2-c2nonc2N)cc1 | i | i | i | i | -42 | 53* | 45* | 10
O=C(NCCc1ccco1)C(=O)NCC1CCCN1S(=O)(=O)c1ccccc1 (configuration not stated) | i | i | i | i | -3 | 2 | . | .
O=C(c1ccc2ccccc2c1)N1CCN(Cc2ccccc2)CC1 | i | i | i | i | 0 | 2 | . | .
O=[N+]([O-])c1cc(S(=O)(=O)N2CCOCC2)ccc1OCc1ccccc1C(F)(F)F | . | i | . | . | 1 | . | . | .
CCOC(=O)Nc1ccc2c(c1)N(C(=O)CN1CCN(C)CC1)c1ccccc1CC2 | i | i | i | i | 7 | 11 | . | .
CN(C)CCCNC(=O)C[C@H]1C[C@H](C(=O)N2CCCCC2)[C@@]2(C)c3[nH]c4cc(CCC(=O)N(C)C)ccc4c3CCN2C1=O | . | . | . | . | 4 | . | . | .
CC1(C)CC(=O)c2cnc(N3CCN(c4ccccc4)CC3)nc2C1 | i | i | i | i | -1 | 6 | . | .
COc1ccc(-c2csc(N(CCCN(C)C)C(=O)c3ccccc3F)n2)cc1 | i | i | i | i | 4 | -1 | . | .
Cc1ccc(S(=O)(=O)Nc2ccc3oc(=O)sc3c2)c(C)c1 | i | i | i | i | -3 | 18* | 7 | 4
O=C(N/N=C/c1cccc(O)c1)c1ccc(COc2ccc3c(c2)CCC3)o1 | i | i | i | i | -3 | 18* | 3 | 8
CC(=O)Oc1ccc(/C=C2/SC(=S)N(Cc3ccccc3)C2=O)cc1 | i | i | i | i | -29 | 16* | 78* | 12
O=C(Nc1ccc(-c2nc3ccccc3s2)cc1)c1cc(-n2cnnc2)ccc1Cl | i | i | i | i | -8 | 22* | 5 | 67*
COc1ccc(NC(=O)CN(C)C(=O)CCCN2C(=O)c3cccc4cccc(c34)C2=O)cc1 | i | i | i | i | 3 | 1 | . | .
COc1ccc(/C=C2\C(=O)NC(=S)N2C(=O)c2ccc(F)cc2)cc1 | i | i | i | i | -6 | 37* | 59* | 12
Cc1cc(C)nc(NN2C(=O)/C(=C/c3ccc(O)cc3)SC2=S)n1 | i | i | i | i | -109 | 76* | 148* | 10
COc1ccc(-c2nnc3ccc(SCC(=O)Nc4nc5ccccc5s4)nn23)cc1OC | i | i | i | i | -24 | 18* | 5 | 11
COc1cccc(C(=O)Nc2nc(-c3ccncc3)cs2)c1 | i | i | i | i | -12 | 26* | 12 | 11
Cc1ccc(C)c(N2CCN(C(=O)CCCn3ncn4c(cc5occc54)c3=O)CC2)c1 | i | i | i | i | 2 | -1 | . | .
CN(C)S(=O)(=O)N1CCN(S(=O)(=O)c2ccc3ccccc3c2)CC1 | i | i | i | i | -4 | 2 | . | .
CC(=Nc1cccc(O)c1)c1sc2ccccc2c1O | i | i | i | i | -20 | 27* | 65* | 10
CC(C)(C)OC(=O)NCc1ccc(CNC(=O)c2nc[nH]c2C(=O)N2CCN(c3ccccc3)CC2)cc1 | . | i | . | . | -11 | 2 | . | .
COc1cc(/C=C2/SC(=S)N(C)C2=O)ccc1OC(=O)c1ccco1 | i | i | i | i | -26 | 24* | 63* | 9
CCOc1ccc(NC(=O)Cn2nnc(C(=O)NCc3cccs3)c2N)cc1 | i | i | i | i | 3 | -6 | . | .
O=C(Nn1c(O)c(C=C2N=c3ccccc3=N2)sc1=S)c1ccccc1 | i | i | i | i | -15 | 20* | 15 | 6
CCn1cc(C(=O)NCCc2ccc(OC)cc2)c(=O)c2ccc(C)nc21 | i | i | i | i | 2 | 0 | . | .
CCOc1cc(/C=C/C(=O)c2ccc(OC)c(CN3CCOCC3)c2)cc(Br)c1O | i | i | i | i | -75 | 94* | 150* | 22*
